According to PubChem BioAssay AID1159580 (chemical genetic matrix, 2015):
Among all 5,500 compounds or so, about 2,000 (36%) were called active. About 18% were inconclusive and are not listed. Rule as the data show it: active = normalized growth mostly below about 0.91 (no sharp cut-off); inconclusive = no clear call, values can overlap the other calls; inactive = mostly above about 0.92. The list shows a part of the results.

Assay: chemical genetic growth profiling, strain panel (AID 1159580);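 also: tested at 20 µM; growth read once vehicle control cultures reached saturation at 30 °C; 1 = growth at the plate median or of vehicle wells; lower values mean less growth of the strain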
Conditions: growth OD

Measured: normalized growth

COc1cc(S(C)=O)ccc1-c1nc2ncccc2[nH]1 (centres undefined)
inactive: S. cerevisiae deletion strains, locus YJR043C, strain POL32, stronger effect = lower value 1 | S. cerevisiae deletion strains, locus YJR075W, strain HOC1, stronger effect = lower value 0.983 | S. cerevisiae deletion strains, locus YKL009W, strain mrt4, stronger effect = lower value 1 | S. cerevisiae deletion strains, locus YKL068W, stronger effect = lower value 0.991 | S. cerevisiae deletion strains, locus YKL085W, strain MDH1 (second series), stronger effect = lower value 1 | S. cerevisiae deletion strains, locus YKL085W, strain MDH1, stronger effect = lower value 1 | S. cerevisiae deletion strains, locus YKL160W, strain elf1, stronger effect = lower value 0.947 | S. cerevisiae deletion strains, locus YKL190W, strain CNB1, stronger effect = lower value 0.991 | S. cerevisiae deletion strains, locus YKR001C, strain vps1, stronger effect = lower value 0.986 | S. cerevisiae deletion strains, locus YKR026C, strain gcn3, stronger effect = lower value 0.98 | S. cerevisiae deletion strains, locus YKR091W, strain srl3, stronger effect = lower value 0.959 | S. cerevisiae deletion strains, locus YLL001W, strain dnm1, stronger effect = lower value 0.919 | S. cerevisiae deletion strains, locus YLL026W, stronger effect = lower value 0.962 | S. cerevisiae deletion strains, locus YLL041C, strain sdh2, stronger effect = lower value 0.97 | S. cerevisiae deletion strains, locus YLR027C, strain aat2, stronger effect = lower value 0.98 | S. cerevisiae deletion strains, locus YLR039C, strain RIC1, stronger effect = lower value 1.03 | S. cerevisiae deletion strains, locus YLR058C, strain SHM2, stronger effect = lower value 0.993 | S. cerevisiae deletion strains, locus YLR102C, strain apc9, stronger effect = lower value 0.999 | S. cerevisiae deletion strains, locus YLR221C, strain rsa3, stronger effect = lower value 1.01 | S. cerevisiae deletion strains, locus YLR258W, strain gsy2, stronger effect = lower value 0.93 | S. cerevisiae deletion strains, locus YLR262C, strain YPT6 (second series), stronger effect = lower value 0.987 | S. cerevisiae deletion strains, locus YLR262C, strain YPT6, stronger effect = lower value 0.994 | S. cerevisiae deletion strains, locus YLR268W, strain sec22, stronger effect = lower value 0.999 | S. cerevisiae deletion strains, locus YLR320W, strain mms22, stronger effect = lower value 0.995 | S. cerevisiae deletion strains, locus YLR330W, strain CHS5, stronger effect = lower value 0.988 | S. cerevisiae deletion strains, locus YLR342W, strain FKS1 (second series), stronger effect = lower value 1 | S. cerevisiae deletion strains, locus YLR342W, strain FKS1, stronger effect = lower value 0.969 | S. cerevisiae deletion strains, locus YLR357W, strain rsc2, stronger effect = lower value 0.915 | S. cerevisiae deletion strains, locus YLR370C, strain arc18, stronger effect = lower value 0.974 | S. cerevisiae deletion strains, locus YLR371W, strain rom2, stronger effect = lower value 0.991 | S. cerevisiae deletion strains, locus YLR384C, strain iki3, stronger effect = lower value 0.961 | S. cerevisiae deletion strains, locus YLR418C, strain cdc73, stronger effect = lower value 1.04 | S. cerevisiae deletion strains, locus YML016C, strain PPZ1, stronger effect = lower value 1 | S. cerevisiae deletion strains, locus YML032C, strain rad52, stronger effect = lower value 0.989 | S. cerevisiae deletion strains, locus YML120C, strain ndi1, stronger effect = lower value 0.971 | S. cerevisiae deletion strains, locus YML124C, strain tub3, stronger effect = lower value 0.993 | S. cerevisiae deletion strains, locus YMR058W, strain fet3, stronger effect = lower value 0.982 | S. cerevisiae deletion strains, locus YMR078C, strain ctf18, stronger effect = lower value 0.989 | S. cerevisiae deletion strains, locus YMR125W, strain sto1, stronger effect = lower value 0.927 | S. cerevisiae deletion strains, locus YMR129W, stronger effect = lower value 0.979 | S. cerevisiae deletion strains, locus YMR205C, strain PFK2, stronger effect = lower value 0.93 | S. cerevisiae deletion strains, locus YMR223W, strain ubp8, stronger effect = lower value 0.998 | S. cerevisiae deletion strains, locus YMR231W, strain pep5, stronger effect = lower value 0.99 | S. cerevisiae deletion strains, locus YMR263W, strain SAP30, stronger effect = lower value 0.975 | S. cerevisiae deletion strains, locus YMR307W, strain GAS1, stronger effect = lower value 1.03 | S. cerevisiae deletion strains, locus YNL067W, strain RPL9B, stronger effect = lower value 1.01 | S. cerevisiae deletion strains, locus YNL071W, strain lat1, stronger effect = lower value 0.97 | S. cerevisiae deletion strains, locus YNL128W, strain TEP1, stronger effect = lower value 0.997 | S. cerevisiae deletion strains, locus YNL153C, strain GIM3, stronger effect = lower value 0.999 | S. cerevisiae deletion strains, locus YNL209W, strain ssb2, stronger effect = lower value 0.98 | S. cerevisiae deletion strains, locus YNL233W, strain BNI4, stronger effect = lower value 0.995 | S. cerevisiae deletion strains, locus YNL248C, strain rpa49, stronger effect = lower value 0.967 | S. cerevisiae deletion strains, locus YNL250W, strain rad50, stronger effect = lower value 0.991 | S. cerevisiae deletion strains, locus YNL271C, strain bni1, stronger effect = lower value 0.997 | S. cerevisiae deletion strains, locus YNL298W, strain CLA4, stronger effect = lower value 0.971 | S. cerevisiae deletion strains, locus YNL307C, strain MCK1, stronger effect = lower value 1 | S. cerevisiae deletion strains, locus YNL322C, strain KRE1 (second series), stronger effect = lower value 0.938 | S. cerevisiae deletion strains, locus YNL322C, strain KRE1, stronger effect = lower value 0.998 | S. cerevisiae deletion strains, locus YNR049C, strain mso1, stronger effect = lower value 0.966 | S. cerevisiae deletion strains, locus YNR052C, strain pop2, stronger effect = lower value 0.976 | S. cerevisiae deletion strains, locus YOL006C, strain TOP1, stronger effect = lower value 1.04 | S. cerevisiae deletion strains, locus YOL012C, strain htz1 1.02 | S. cerevisiae deletion strains, locus YOL147C, strain pex11, stronger effect = lower value 0.982 | S. cerevisiae deletion strains, locus YOR001W, strain rrp6, stronger effect = lower value 1.01 | S. cerevisiae deletion strains, locus YOR061W, strain CKA2, stronger effect = lower value 1.01 | S. cerevisiae deletion strains, locus YOR069W, strain VPS5, stronger effect = lower value 1 | S. cerevisiae deletion strains, locus YOR070C, strain gyp1, stronger effect = lower value 0.993 | S. cerevisiae deletion strains, locus YOR080W, strain dia2, stronger effect = lower value 0.982 | S. cerevisiae deletion strains, locus YOR083W, strain WHI5, stronger effect = lower value 0.936 | S. cerevisiae deletion strains, locus YOR106W, strain vam3, stronger effect = lower value 0.91 | S. cerevisiae deletion strains, locus YOR136W, strain idh2, stronger effect = lower value 0.986 | S. cerevisiae deletion strains, locus YOR144C, strain elg1, stronger effect = lower value 0.99 | S. cerevisiae deletion strains, locus YOR184W, strain ser1, stronger effect = lower value 0.998 | S. cerevisiae deletion strains, locus YOR265W, strain rbl2, stronger effect = lower value 0.967 | S. cerevisiae deletion strains, locus YOR270C, strain vph1, stronger effect = lower value 0.974 | S. cerevisiae deletion strains, locus YOR290C, strain snf2, stronger effect = lower value 0.951 | S. cerevisiae deletion strains, locus YOR316C, strain cot1, stronger effect = lower value 0.991 | S. cerevisiae deletion strains, locus YPL051W, strain arl3, stronger effect = lower value 0.943 | S. cerevisiae deletion strains, locus YPL055C, strain LGE1, stronger effect = lower value 0.925 | S. cerevisiae deletion strains, locus YPL078C, strain atp4, stronger effect = lower value 0.94 | S. cerevisiae deletion strains, locus YPL106C, strain sse1, stronger effect = lower value 0.947 | S. cerevisiae deletion strains, locus YPL240C, strain hsp82, stronger effect = lower value 0.985 | S. cerevisiae deletion strains, locus YPL241C, strain CIN2, stronger effect = lower value 0.992 | S. cerevisiae deletion strains, locus YPR119W, strain clb2, stronger effect = lower value 0.988 | S. cerevisiae deletion strains, locus YPR141C, strain kar3, stronger effect = lower value 0.999 | S. cerevisiae deletion strains, locus YPR163C, strain tif3, stronger effect = lower value 0.982 | S. cerevisiae deletion strains, locus YPR167C, strain met16, stronger effect = lower value 0.999 | S. cerevisiae deletion strains, strain wtn01, stronger effect = lower value 0.975 | S. cerevisiae strains, strain wild type, stronger effect = lower value 1
